Inconclusive results are not listed. Active and inactive are the calls of the source. Unless noted, the call rests on the fitted dose curve.
How the values were obtained:
[1] = Nuclear factor erythroid 2-related factor 2/antioxidant responsive element (Nrf2/ARE) small molecule agonists: qHTS cell viability counter screen in human keratinocytes (AID 1919968; active means well fitted curve in the direction sought with a large enough effect in the repeat runs; an effect the other way counts as inactive or inconclusive; further: nearly all actives have a fitted effect of over 55% in size)
Procedure, shortened: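 KeratinoSens cells (HaCaT keratinocytes stably carrying an ARE-luciferase reporter) were seeded at 1,500 cells/well and rested 5 h at 37 C/5% CO2. They were then exposed to compounds in DMSO for 23 h. Viability was read by CellTiter-Fluor fluorescence after 1 h.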

[2] = Nuclear factor erythroid 2-related factor 2/antioxidant responsive element (Nrf2/ARE) small molecule agonists: luciferase reporter gene qHTS assay in human keratinocytes (AID 1919969); further: nearly all actives have a fitted effect of over 35% in size
[3] = target: Gonadotropin-releasing hormone receptor (Homo sapiens) (UniProt P30968); assay: Human gonadotropin-releasing hormone receptor (GnRHR) small molecule agonists, calcium flux assay in GnRHR-HEK293 cells (AID 1920063); further: nearly all actives have a fitted effect of over 35% in size
Sequence of Gonadotropin-releasing hormone receptor (Homo sapiens) (P30968 whole entry, looked up): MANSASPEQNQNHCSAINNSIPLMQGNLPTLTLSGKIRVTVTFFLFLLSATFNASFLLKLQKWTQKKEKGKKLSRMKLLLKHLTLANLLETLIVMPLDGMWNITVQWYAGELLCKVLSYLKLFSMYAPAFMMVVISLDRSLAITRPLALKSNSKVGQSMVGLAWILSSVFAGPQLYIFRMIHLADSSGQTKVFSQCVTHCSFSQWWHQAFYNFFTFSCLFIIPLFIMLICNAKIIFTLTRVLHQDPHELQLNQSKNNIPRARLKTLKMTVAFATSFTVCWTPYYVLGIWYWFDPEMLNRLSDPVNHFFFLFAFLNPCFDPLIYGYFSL
Procedure, shortened: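 HEK293 cells stably expressing human GnRHR were plated 18 h at 37 °C, loaded with calcium dye 1 h at 37 °C, then given compound in agonist mode; fluorescence (Ex/Em 480/540) read kinetically for 3 min at 1 s intervals.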

[4] = target: KiSS-1 receptor (Homo sapiens) (UniProt Q969F8); assay: Human kisspeptin (KISS1R) small molecule agonists, calcium flux assay in KISS1R-HEK293 cells (AID 1920064; active means well fitted curve in the direction sought with a large enough effect in the repeat runs; an effect the other way counts as inactive or inconclusive)
Sequence of KiSS-1 receptor (Homo sapiens) (Q969F8 whole entry, looked up): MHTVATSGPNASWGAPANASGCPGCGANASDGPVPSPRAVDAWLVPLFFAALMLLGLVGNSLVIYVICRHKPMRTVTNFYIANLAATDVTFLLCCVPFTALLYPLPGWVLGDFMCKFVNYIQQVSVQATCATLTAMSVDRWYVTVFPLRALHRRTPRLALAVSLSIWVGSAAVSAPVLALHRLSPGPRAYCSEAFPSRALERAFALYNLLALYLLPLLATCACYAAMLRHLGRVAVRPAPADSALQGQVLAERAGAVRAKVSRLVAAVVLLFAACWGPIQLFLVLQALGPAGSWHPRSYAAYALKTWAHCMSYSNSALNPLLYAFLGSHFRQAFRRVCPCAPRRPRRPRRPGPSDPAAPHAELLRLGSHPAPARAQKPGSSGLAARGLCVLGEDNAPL
Procedure, shortened: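 HEK293 cells stably expressing human KISS1R were plated 18 h at 37 °C, loaded with calcium dye for 1 h at 37 °C, then given compound by pin tool. Fluorescence (Ex/Em 480/540) was read kinetically for 3 min.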

[5] = G protein-coupled receptor (GPCR) small molecule agonists, calcium flux assay: HEK293 wild type cell line counter screen (AID 1920065)
Procedure, shortened: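 Cells were plated and cultured 18 h at 37 C/5% CO2, then loaded with calcium dye for 1 h at 37 C. Compounds in DMSO were pin-transferred in agonist mode, and fluorescence (Ex/Em 480/540) was read kinetically for 3 min at 1 s intervals.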

[6] = p53 small molecule agonists, cell-based qHTS assay with human liver microsomes (AID 1963577);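 further: p53 response element beta-lactamase reporter cells with liver microsomes plus NADPH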
Procedure, shortened: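 p53RE-bla cells; 5 h settle, 37 C/5% CO2; cpd + HLM 0.5 mg/mL + NADPH 0.5 mg/mL (final); 16 h 37 C; LiveBLAzer 2 h RT dark; fluorescence readout.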

[7] = p53 small molecule agonists, cell-based qHTS assay with rat liver microsomes (AID 1963578)
Procedure, shortened: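 Rat liver microsome activation: microsomes 0.5 mg/mL, NADPH 0.5 mg/mL final; p53RE-bla cells, 16 h 37 C; LiveBLAzer readout, 2 h RT dark.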

[8] = p53 small molecule agonists, cell-based qHTS assay with human liver microsomes: qHTS cell viability counter screen (AID 1963579); further: nearly all actives have a fitted effect of over 45% in size
Procedure, shortened: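 Luminescent CellTiter-Glo read-out, 30 min at room temperature, gauged cytotoxicity in p53RE-bla cells exposed 16 h at 37 C to DMSO-dissolved compounds with metabolic activation by human liver microsomes and NADPH, each 0.5 mg/mL final.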

[9] = p53 small molecule agonists, cell-based qHTS assay with rat liver microsomes: qHTS cell viability counter screen (AID 1963580); further: nearly all actives have a fitted effect of over 45% in size
Procedure, shortened: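 Viability is assessed in parallel with the p53 reporter read: HCT-116 p53RE-bla cells receive compounds plus rat microsomes and NADPH (0.5 mg/mL final apiece), incubate 16 h at 37 C, and then CellTiter-Glo luminescence is recorded.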

[10] = p53 small molecule agonists, cell-based qHTS assay: qHTS cell viability counter screen (AID 1963581); further: nearly all actives have a fitted effect of over 45% in size
Procedure, shortened: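 p53RE-bla HCT-116 cells were exposed to compounds for 16 h at 37 C; after the beta-lactamase FRET read in the same wells, CellTiter-Glo was added and luminescence (intracellular ATP) read after 30 min at room temperature.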

[11] = p53 small molecule agonists, cell-based qHTS assay (AID 1963582; active means well fitted activation curve with a large enough effect in the signal ratio in the repeat runs, not every such curve was filed as active; the % refers to the signal ratio)
Procedure, shortened: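 p53RE-bla beta-lactamase reporter cells rested 5 h at 37 C/5% CO2, then received compounds in DMSO by pin transfer and were incubated 16 h at 37 C. LiveBLAzer B/G FRET substrate was loaded for 2 h at room temperature before fluorescence reading.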

[12] = cAMP Responsive Elements (CRE) small molecule agonists, cell-based qHTS assay (AID 1963590)
Procedure, shortened: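 CRE-bla HEK 293T cells in DMEM with 10% dialyzed FBS, NEAA, pyruvate and 25 mM HEPES were plated 18 h at 37 C/5% CO2, then exposed to compounds in DMSO for 3 h before LiveBLAzer B/G FRET substrate addition.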

[13] = cAMP Responsive Elements (CRE) small molecule antagonists, cell-based qHTS assay (AID 1963591; active means well fitted inhibition curve with a large enough effect in the signal ratio in the repeat runs, not every such curve was filed as active; the % refers to the signal ratio)
Procedure, shortened: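 CRE-bla HEK293T cells were plated 18 h at 37 °C/5% CO2, pinned with compound in DMSO, then stimulated with NKH477 at 0.25 uM final for 3 h. LiveBLAzer B/G FRET substrate was added and plates incubated 2 h at room temperature.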

[14] = target: Beta-2 adrenergic receptor (Homo sapiens) (UniProt P07550); assay: Adrenergic beta2 receptor (ADRB2) small molecule antagonists, cell-based qHTS assay (AID 1963592); further: series mostly up to about 92 µM; nearly all actives have a fitted effect of over 50% in size
Sequence of Beta-2 adrenergic receptor (Homo sapiens) (P07550 whole entry, looked up): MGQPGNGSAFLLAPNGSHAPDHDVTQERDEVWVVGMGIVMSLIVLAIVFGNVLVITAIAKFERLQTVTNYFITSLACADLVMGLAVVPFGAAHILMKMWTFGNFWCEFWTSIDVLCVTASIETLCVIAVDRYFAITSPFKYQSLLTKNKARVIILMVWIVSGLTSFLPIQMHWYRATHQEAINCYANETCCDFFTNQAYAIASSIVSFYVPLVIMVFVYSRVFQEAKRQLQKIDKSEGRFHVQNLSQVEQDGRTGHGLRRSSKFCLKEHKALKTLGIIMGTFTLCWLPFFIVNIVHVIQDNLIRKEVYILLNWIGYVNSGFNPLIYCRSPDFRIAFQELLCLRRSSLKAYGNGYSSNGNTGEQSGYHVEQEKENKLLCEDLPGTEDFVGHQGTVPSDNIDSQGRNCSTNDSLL
Procedure, shortened: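 Cells (CHO, stable ADRB2 overexpression) incubated 18-20hr at 37C; compounds added from DMSO; agonist mix (1nM isoproterenol, 100uM IBMX, 25uM Ro-20-1724) added; 0.5hr RT; d2-cAMP and anti-cAMP-cryptate added; 1hr RT; 665/615 nm read.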

[15] = target: D(2) dopamine receptor (Homo sapiens) (UniProt P14416); assay: Dopamine D2 receptor (DRD2) small molecule antagonists, cell-based qHTS assay (AID 1963595; active means well fitted inhibition curve with a large enough effect in the signal ratio in the repeat runs, with a control signal flat; the % refers to the signal ratio)
Sequence of D(2) dopamine receptor (Homo sapiens) (P14416 whole entry, looked up): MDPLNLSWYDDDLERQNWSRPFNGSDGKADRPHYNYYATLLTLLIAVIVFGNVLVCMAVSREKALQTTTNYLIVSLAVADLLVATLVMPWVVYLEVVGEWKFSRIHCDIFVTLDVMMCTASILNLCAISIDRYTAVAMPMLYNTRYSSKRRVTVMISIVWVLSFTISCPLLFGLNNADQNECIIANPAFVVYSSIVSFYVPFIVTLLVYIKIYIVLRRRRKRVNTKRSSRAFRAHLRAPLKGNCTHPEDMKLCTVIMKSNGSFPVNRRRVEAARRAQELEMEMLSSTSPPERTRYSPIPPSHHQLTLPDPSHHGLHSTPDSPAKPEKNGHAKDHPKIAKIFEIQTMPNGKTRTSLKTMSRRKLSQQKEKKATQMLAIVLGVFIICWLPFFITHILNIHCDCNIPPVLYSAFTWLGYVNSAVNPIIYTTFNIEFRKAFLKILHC
Procedure, shortened: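 Readout: HTRF cAMP, cAMP-d2 competing with cellular cAMP for anti-cAMP cryptate, read after 1 h. Cells: DRD2-HEK293. Conditions: 0.1 mM Ro20-1724, 12 nM quinpirole, 200 nM NKH477, 30 min RT.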

[16] = target: D(2) dopamine receptor (Homo sapiens) (UniProt P14416); assay: Dopamine D2 receptor (DRD2) small molecule agonists, cell-based qHTS assay (AID 1963594); further: nearly all actives have a fitted effect of over 35% in size
Procedure, shortened: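 HEK293 cells stably expressing human DRD2, pre-treated with PDE inhibitor Ro20-1724 (0.1 mM final) and compound 10 min at room temperature, then stimulated with NKH477 (200nM […]) for 30 min. cAMP read by HTRF (665/620 nm).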

Measured: Potency

Cc1ccnc(NS(=O)(=O)c2ccc(N)cc2)n1
inactive: [1] | [2] | [3] | [4] | [5] | [6] | [7] | [8] | [9] | [10] | [11] | [12] | [13] | [14] | [15]

CCOC(=O)[C@H](CCc1ccccc1)N[C@@H](C)C(=O)N1[C@H](C(=O)O)C[C@@H]2CCC[C@@H]21
inactive: [1] | [2] | [3] | [4] | [5] | [6] | [7] | [8] | [9] | [10] | [11] | [12] | [13] | [16] | [15]

NS(=O)(=O)c1cc2c(cc1Cl)NC(C(Cl)Cl)NS2(=O)=O (stereo not given)
inactive: [1] | [2] | [3] | [4] | [5] | [6] | [7] | [8] | [9] | [10] | [11] | [12] | [14] | [16]

COc1cc(CNC(=O)CCCC/C=C/C(C)C)ccc1O
inactive: [1] | [2] | [3] | [4] | [5] | [6] | [7] | [8] | [9] | [10] | [11] | [12] | [13] | [14] | [16] | [15]

CCCCc1nc(Cl)c(CO)n1Cc1ccc(-c2ccccc2-c2nn[nH]n2)cc1
inactive: [1] | [2] | [3] | [4] | [5] | [6] | [7] | [8] | [9] | [10] | [11] | [12] | [16] | [15]

O=c1[nH]c(=O)n([C@H]2C[C@H](O)[C@@H](CO)O2)cc1I
inactive: [1] | [2] | [3] | [4] | [5] | [6] | [7] | [8] | [9] | [10] | [11] | [12] | [13] | [14] | [16] | [15]

CC[C@@H](CO)NCCN[C@@H](CC)CO
inactive: [1] | [2] | [3] | [4] | [5] | [6] | [7] | [8] | [9] | [10] | [11] | [12] | [13] | [14] | [16] | [15]

CC(C)(C)NC[C@H](O)COc1cccc2c1CCCC2=O
inactive: [1] | [2] | [3] | [4] | [5] | [6] | [7] | [8] | [9] | [10] | [11] | [12] | [16] | [15]

— PubChem BioAssay (Tox21)
